PubChem BioAssay (NCATS)
Records with an inconclusive call do not appear. Entries that show only a call come without a potency. The source made the active and inactive calls. Calls follow the shape of the dose curve; as a rule, active = well fitted curve in the direction sought with a large enough effect; inconclusive = small, poorly fitted or top-dose-only effect, or another doubt; inactive = no such curve, though single readings can be large; an effect the other way counts as inactive or inconclusive.

The compounds below were run against Rap guanine nucleotide exchange factor 3 (Homo sapiens) (UniProt O95398) (assay: Confirmatory qHTS for antagonist of cAMP-regulated guanine nucleotide exchange factor 3 (EPAC1) (AID 1645880; also: nearly all actives have a fitted effect of over 55% in size; also: potency is read from the fitted curve at half-maximal effect)). Conditions: EPAC1 Rap1B-BODIPY-GDP exchange, fluorescence; activity, negative = inhibition: at 115 µM (top of the series).
Sequence of Rap guanine nucleotide exchange factor 3 (Homo sapiens) (O95398 whole entry, looked up): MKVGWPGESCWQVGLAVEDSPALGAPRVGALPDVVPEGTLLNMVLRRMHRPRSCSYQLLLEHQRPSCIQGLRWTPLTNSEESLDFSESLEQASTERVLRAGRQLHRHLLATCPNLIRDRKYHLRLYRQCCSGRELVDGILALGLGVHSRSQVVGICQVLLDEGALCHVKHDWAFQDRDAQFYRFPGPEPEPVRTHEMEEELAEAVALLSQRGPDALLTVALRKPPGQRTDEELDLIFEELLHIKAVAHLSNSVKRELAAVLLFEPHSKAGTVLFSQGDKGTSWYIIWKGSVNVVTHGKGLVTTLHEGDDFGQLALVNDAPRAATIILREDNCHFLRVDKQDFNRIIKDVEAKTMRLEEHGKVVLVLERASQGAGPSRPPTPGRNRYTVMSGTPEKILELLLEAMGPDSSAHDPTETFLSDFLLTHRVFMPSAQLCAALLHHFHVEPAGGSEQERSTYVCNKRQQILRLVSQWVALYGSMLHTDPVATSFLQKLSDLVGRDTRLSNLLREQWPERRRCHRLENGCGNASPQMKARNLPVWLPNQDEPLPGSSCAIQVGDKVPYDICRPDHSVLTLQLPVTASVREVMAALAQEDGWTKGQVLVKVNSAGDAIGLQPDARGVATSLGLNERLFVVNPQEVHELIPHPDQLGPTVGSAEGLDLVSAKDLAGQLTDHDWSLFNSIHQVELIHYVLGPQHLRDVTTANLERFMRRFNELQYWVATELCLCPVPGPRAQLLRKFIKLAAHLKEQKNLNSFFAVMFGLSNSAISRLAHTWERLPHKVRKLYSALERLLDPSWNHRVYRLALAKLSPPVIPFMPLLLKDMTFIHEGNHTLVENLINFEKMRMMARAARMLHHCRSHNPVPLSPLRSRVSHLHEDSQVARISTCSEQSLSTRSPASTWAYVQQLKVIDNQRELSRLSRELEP
Procedure, shortened: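 Nucleotide exchange uses 100 nM EPAC1, 250 nM RAP1B-BODIPY-GDP and 50 uM GDP, with compounds in a concentration-titration series. After 5 min at room temperature, fluorescence (480 nm ex/540 nm em) is read every 5 min for 30 min. Data are normalized to control ATA and DMSO.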
With `COc1cc(/C=C2/C(=O)NN(c3ccc(Cl)c(Cl)c3)C2=O)cc([N+](=O)[O-])c1O` the Potency was 6.75 µM (active).
With `COc1ccccc1C1CCN(c2ccc(CO)cc2[N+](=O)[O-])CC1` the Potency was “inactive”.
`CC(C)c1ccc(OCC(=O)Nc2cccc(C(=O)Nc3ccccc3C(=O)O)c2)cc1` was tested, and the Potency was 75.7 µM (active).
For `CCOc1ccc(Br)cc1S(=O)(=O)Nc1ccc(S(=O)(=O)Nc2cc(C)on2)cc1`, the Potency was 19 µM (active).
With `Cc1nnc(SCCn2c(N3CCC(Cc4ccccc4)CC3)nc3c2c(=O)[nH]c(=O)n3C)s1` the Potency was “inactive”.
For `COc1ccc(N(C(=O)c2snc(C(N)=O)c2N)C(C(=O)NC2CCCC2)c2cccs2)cc1OC` (configuration not stated), the Potency was 33.8 µM (active).
With `COc1ccc(OC)c(C(C[N+](=O)[O-])c2c(C)cc3ccccn23)c1` (configuration not stated) the Potency was “inactive”.

The compounds below were run against Rap guanine nucleotide exchange factor 3 (Homo sapiens) (UniProt O95398) (assay: Confirmatory qHTS for agonist of cAMP-regulated guanine nucleotide exchange factor 3 (EPAC1) (AID 1645881;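 also: EPAC1 catalysed release of BODIPY-GDP from Rap1B seen as fluorescence loss; nearly all actives have a fitted effect of over 75% in size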)). Conditions: EPAC1 Rap1B BODIPY-GDP exchange fluorescence; series mostly up to 154 µM.
With `CNc1nc(C)cc(C)c1S(=O)(=O)c1ccc(C)cc1` the Potency was “inactive”.
In the case of `CCN(CC(=O)Nc1ccccc1C(=O)NC1CC1)Cc1cccs1`, the Potency is reported as “inactive”.
For `COc1cc(C(c2c(C(=O)O)[nH]c3ccccc23)c2c(C(=O)O)[nH]c3ccccc23)ccc1OCc1ccccc1`, the Potency was “inactive”.
With `COCCn1c(SCc2ccccc2F)nc2ccccc2c1=O` the Potency was “inactive”.
With `C=CCn1c(SC(F)F)nc2scc(-c3ccco3)c2c1=O` the Potency was “inactive”.
`CNC(=O)CSc1nc2ccccc2c(=O)n1-c1cc(OC)ccc1OC` was tested, and the Potency was “inactive”.
`Cc1ccccc1-c1cc2nc(NCCN3CCNC3=O)n(C)c(=O)c2s1` was tested, and the Potency was “inactive”.
For `Cc1ccc(-c2ccccc2C2=CC(=O)CC(C)(C)C2=O)cc1`, the Potency was “inactive”.
In the case of `CCCCOc1ccc(/C=C/C(=O)OCC(=O)NC(=O)NCC(C)C)cc1OCC`, the Potency is reported as “inactive”.
In the case of `CCOC(=O)c1c(NC(=O)/C=C/C(=O)O)sc(C)c1-c1ccc(C(C)(C)C)cc1`, the Potency is reported as “inactive”.
In the case of `O=C(CN1C(=O)NC2(CCCC2)C1=O)Nc1nc2c(F)cc(F)cc2s1`, the Potency is reported as “inactive”.
`CCOC(=O)C1=C(C)N=c2s/c(=C\c3ccc(OCC(=O)O)cc3)c(=O)n2C1c1ccc(OC(C)C)cc1` (configuration not stated) was tested, and the Potency was “inactive”.
For `CCN(CC(=O)Nc1c(F)cccc1F)C(=O)/C=C/c1ccc2ccccc2n1`, the Potency was “inactive”.
In the case of `CC(=O)c1c(-c2ccccc2)c2cc(Cl)ccc2n(C)c1=O`, the Potency is reported as “inactive”.
For `COc1ccccc1Oc1ncnc2c1oc1ccccc12`, the Potency was “inactive”.
`CCC(C(=O)OC(C)C)c1ccc2ccccc2c1` (configuration not stated) was tested, and the Potency was “inactive”.
`COc1ccc2nc(N3C(=O)C(O)=C(C(=O)c4ccco4)C3c3ccc(C)o3)sc2c1` (configuration not stated) was tested, and the Potency was “inactive”.
In the case of `C#CCOc1nc(C)cc(C)c1S(=O)(=O)c1ccccc1C`, the Potency is reported as “inactive”.
With `COCCN(CCOC)Cc1cc(=O)oc2cc(C)c(Cl)cc12` the Potency was “inactive”.
`O=C(O)CN1C(=O)/C(=C\c2cc(Br)ccc2OCc2ccc([N+](=O)[O-])cc2)SC1=S` was tested, and the Potency was “inactive”.
With `CC(C)(C)c1ccc(OCC(=O)Nc2ccc(C(=O)Nc3ccccc3C(=O)O)cc2)cc1` the Potency was “inactive”.
With `CCOC(=O)c1cc2c(ccn2C)n1Cc1ccccc1Cl` the Potency was “inactive”.
With `O=C(CN1CCCCCC1)Nc1ccccc1Oc1ccccc1` the Potency was “inactive”.
`COC(=O)C1=CN(Cc2cccs2)C=C(C(=O)OC)C1c1cccc(Cl)c1` was tested, and the Potency was “inactive”.
For `O=S(=O)(Nc1ccc(C(O)(C(F)(F)F)C(F)(F)F)cc1)c1ccc(Cl)c2nonc12`, the Potency was “inactive”.
`Cc1cc(/C=C2\SC(=S)NC2=O)c(C)n1-c1ccc(O)cc1` was tested, and the Potency was “inactive”.
In the case of `COc1cc(/C=C2\SC(=Nc3ccc(Cl)c(C(=O)O)c3)NC2=O)c(Br)c(Br)c1O`, the Potency is reported as “inactive”.
`COc1ccc(C(=O)n2c(-c3ccco3)nc3ccccc32)cc1` was tested, and the Potency was “inactive”.
For `O=C(N/N=C/c1ccccc1O)c1ccc2c(c1)OCO2`, the Potency was “inactive”.
With `Cc1cc(C)n(Cc2ccc(C(=O)N/N=C/c3ccc(-c4ccc([N+](=O)[O-])cc4)o3)o2)n1` the Potency was “inactive”.
With `CC(C(=O)Nc1ccc(O)c(C(=O)O)c1)N1C(=O)/C(=C/c2cccs2)SC1=S` (configuration not stated) the Potency was “inactive”.
In the case of `COc1ccc(OC)c(NC2c3ccccc3C(=O)N2c2cccnc2)c1` (configuration not stated), the Potency is reported as “inactive”.
For `O=C(NN1C(=O)/C(=C/c2ccc(O)c([N+](=O)[O-])c2)SC1=S)c1ccccc1Cl`, the Potency was “inactive”.
For `COc1cc(/C=C2/C(=O)NN(c3ccc(Cl)c(Cl)c3)C2=O)cc([N+](=O)[O-])c1O`, the Potency was “inactive”.
`COc1ccccc1C1CCN(c2ccc(CO)cc2[N+](=O)[O-])CC1` was tested, and the Potency was “inactive”.
In the case of `CC(C)c1ccc(OCC(=O)Nc2cccc(C(=O)Nc3ccccc3C(=O)O)c2)cc1`, the Potency is reported as “inactive”.
`CCOc1ccc(Br)cc1S(=O)(=O)Nc1ccc(S(=O)(=O)Nc2cc(C)on2)cc1` was tested, and the Potency was “inactive”.
`Cc1nnc(SCCn2c(N3CCC(Cc4ccccc4)CC3)nc3c2c(=O)[nH]c(=O)n3C)s1` was tested, and the Potency was “inactive”.
`COc1ccc(N(C(=O)c2snc(C(N)=O)c2N)C(C(=O)NC2CCCC2)c2cccs2)cc1OC` (configuration not stated) was tested, and the Potency was “inactive”.
For `COc1ccc(OC)c(C(C[N+](=O)[O-])c2c(C)cc3ccccn23)c1` (configuration not stated), the Potency was “inactive”.

These compounds were tested against Rap guanine nucleotide exchange factor 4 (Homo sapiens) (UniProt Q8WZA2) (assay: Confirmatory qHTS for agonist of cAMP-regulated guanine nucleotide exchange factor 4 (EPAC2) (AID 1645884;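 also: nucleotide exchange releases bodipy-GDP from Rap1 and this lowers its fluorescence; nearly all actives have a fitted effect of over 65% in size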)). Conditions: EPAC2 GEF activity, Rap1B-BODIPY-GDP fluorescence; series mostly up to 154 µM.
Sequence of Rap guanine nucleotide exchange factor 4 (Homo sapiens) (Q8WZA2 whole entry, looked up): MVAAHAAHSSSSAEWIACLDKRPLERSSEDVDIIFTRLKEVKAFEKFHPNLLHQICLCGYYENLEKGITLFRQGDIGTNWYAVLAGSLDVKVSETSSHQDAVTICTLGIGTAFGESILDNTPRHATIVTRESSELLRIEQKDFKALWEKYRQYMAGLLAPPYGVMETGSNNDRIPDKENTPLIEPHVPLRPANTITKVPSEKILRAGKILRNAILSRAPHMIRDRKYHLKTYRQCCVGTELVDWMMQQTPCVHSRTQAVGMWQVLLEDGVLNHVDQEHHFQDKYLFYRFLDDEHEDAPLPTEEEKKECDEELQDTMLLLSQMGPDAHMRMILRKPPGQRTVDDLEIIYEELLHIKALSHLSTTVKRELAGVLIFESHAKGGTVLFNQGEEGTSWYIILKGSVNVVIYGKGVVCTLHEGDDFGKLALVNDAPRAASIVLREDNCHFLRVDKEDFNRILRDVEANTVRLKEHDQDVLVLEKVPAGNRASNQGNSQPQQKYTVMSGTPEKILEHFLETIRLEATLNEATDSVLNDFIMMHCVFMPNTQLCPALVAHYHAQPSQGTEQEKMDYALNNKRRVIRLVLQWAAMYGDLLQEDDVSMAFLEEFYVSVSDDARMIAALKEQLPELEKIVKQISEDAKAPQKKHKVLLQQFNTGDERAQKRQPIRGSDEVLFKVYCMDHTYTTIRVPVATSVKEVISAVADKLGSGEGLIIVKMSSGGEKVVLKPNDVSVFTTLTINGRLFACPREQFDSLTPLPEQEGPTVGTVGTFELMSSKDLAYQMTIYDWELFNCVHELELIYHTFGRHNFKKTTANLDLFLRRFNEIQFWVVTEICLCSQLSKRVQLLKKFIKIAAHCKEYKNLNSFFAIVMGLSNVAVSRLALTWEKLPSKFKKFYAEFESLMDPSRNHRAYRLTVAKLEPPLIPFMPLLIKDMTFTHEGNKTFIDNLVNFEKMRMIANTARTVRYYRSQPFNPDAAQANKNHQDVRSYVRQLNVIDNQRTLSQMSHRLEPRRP
With `CNc1nc(C)cc(C)c1S(=O)(=O)c1ccc(C)cc1` the activation was 6.77% [at 17.1 µM, percent relative to cAMP agonist control] (inactive).
`CCN(CC(=O)Nc1ccccc1C(=O)NC1CC1)Cc1cccs1` was tested, and the Potency was “inactive”.
`COc1cc(C(c2c(C(=O)O)[nH]c3ccccc23)c2c(C(=O)O)[nH]c3ccccc23)ccc1OCc1ccccc1` was tested, and the Potency was “inactive”.
For `COCCn1c(SCc2ccccc2F)nc2ccccc2c1=O`, the activation was 4.59% [at 17.1 µM, percent relative to cAMP agonist control] (inactive).
`C=CCn1c(SC(F)F)nc2scc(-c3ccco3)c2c1=O` was tested, and the Potency was “inactive”.
`CNC(=O)CSc1nc2ccccc2c(=O)n1-c1cc(OC)ccc1OC` was tested, and the activation was -3% [at 17.1 µM, percent relative to cAMP agonist control] (inactive).
With `Cc1ccccc1-c1cc2nc(NCCN3CCNC3=O)n(C)c(=O)c2s1` the Potency was “inactive”.
For `Cc1ccc(-c2ccccc2C2=CC(=O)CC(C)(C)C2=O)cc1`, the activation was -2.04% [at 17.1 µM, percent relative to cAMP agonist control] (inactive).
For `CCCCOc1ccc(/C=C/C(=O)OCC(=O)NC(=O)NCC(C)C)cc1OCC`, the Potency was “inactive”.
`CCOC(=O)c1c(NC(=O)/C=C/C(=O)O)sc(C)c1-c1ccc(C(C)(C)C)cc1` was tested, and the Potency was “inactive”.
For `O=C(CN1C(=O)NC2(CCCC2)C1=O)Nc1nc2c(F)cc(F)cc2s1`, the Potency was “inactive”.
`CCOC(=O)C1=C(C)N=c2s/c(=C\c3ccc(OCC(=O)O)cc3)c(=O)n2C1c1ccc(OC(C)C)cc1` (configuration not stated) was tested, and the Potency was “inactive”.
For `CCN(CC(=O)Nc1c(F)cccc1F)C(=O)/C=C/c1ccc2ccccc2n1`, the Potency was “inactive”.
`CC(=O)c1c(-c2ccccc2)c2cc(Cl)ccc2n(C)c1=O` was tested, and the activation was -9.72% [at 17.1 µM, percent relative to cAMP agonist control] (inactive).
`COc1ccccc1Oc1ncnc2c1oc1ccccc12` was tested, and the activation was -4.43% [at 17.1 µM, percent relative to cAMP agonist control] (inactive).
For `CCC(C(=O)OC(C)C)c1ccc2ccccc2c1` (configuration not stated), the Potency was “inactive”.
With `COc1ccc2nc(N3C(=O)C(O)=C(C(=O)c4ccco4)C3c3ccc(C)o3)sc2c1` (configuration not stated) the Potency was “inactive”.
`C#CCOc1nc(C)cc(C)c1S(=O)(=O)c1ccccc1C` was tested, and the activation was -13.7% [at 17.1 µM, percent relative to cAMP agonist control] (inactive).
With `COCCN(CCOC)Cc1cc(=O)oc2cc(C)c(Cl)cc12` the Potency was “inactive”.
With `O=C(O)CN1C(=O)/C(=C\c2cc(Br)ccc2OCc2ccc([N+](=O)[O-])cc2)SC1=S` the Potency was “inactive”.
For `CC(C)(C)c1ccc(OCC(=O)Nc2ccc(C(=O)Nc3ccccc3C(=O)O)cc2)cc1`, the Potency was “inactive”.
`CCOC(=O)c1cc2c(ccn2C)n1Cc1ccccc1Cl` was tested, and the Potency was “inactive”.
In the case of `O=C(CN1CCCCCC1)Nc1ccccc1Oc1ccccc1`, the Potency is reported as “inactive”.
`COC(=O)C1=CN(Cc2cccs2)C=C(C(=O)OC)C1c1cccc(Cl)c1` was tested, and the activation was 2.31% [at 17.1 µM, percent relative to cAMP agonist control] (inactive).
In the case of `O=S(=O)(Nc1ccc(C(O)(C(F)(F)F)C(F)(F)F)cc1)c1ccc(Cl)c2nonc12`, the Potency is reported as “inactive”.
`Cc1cc(/C=C2\SC(=S)NC2=O)c(C)n1-c1ccc(O)cc1` was tested, and the Potency was “inactive”.
For `COc1cc(/C=C2\SC(=Nc3ccc(Cl)c(C(=O)O)c3)NC2=O)c(Br)c(Br)c1O`, the activation was 9.28% [at 17.1 µM, percent relative to cAMP agonist control] (inactive).
In the case of `COc1ccc(C(=O)n2c(-c3ccco3)nc3ccccc32)cc1`, the activation is reported as 7.17% [at 17.1 µM, percent relative to cAMP agonist control] (inactive).
With `O=C(N/N=C/c1ccccc1O)c1ccc2c(c1)OCO2` the Potency was “inactive”.
In the case of `Cc1cc(C)n(Cc2ccc(C(=O)N/N=C/c3ccc(-c4ccc([N+](=O)[O-])cc4)o3)o2)n1`, the Potency is reported as “inactive”.
In the case of `CC(C(=O)Nc1ccc(O)c(C(=O)O)c1)N1C(=O)/C(=C/c2cccs2)SC1=S` (configuration not stated), the Potency is reported as “inactive”.
With `COc1ccc(OC)c(NC2c3ccccc3C(=O)N2c2cccnc2)c1` (configuration not stated) the Potency was “inactive”.
`O=C(NN1C(=O)/C(=C/c2ccc(O)c([N+](=O)[O-])c2)SC1=S)c1ccccc1Cl` was tested, and the Potency was “inactive”.
With `COc1cc(/C=C2/C(=O)NN(c3ccc(Cl)c(Cl)c3)C2=O)cc([N+](=O)[O-])c1O` the Potency was “inactive”.
For `COc1ccccc1C1CCN(c2ccc(CO)cc2[N+](=O)[O-])CC1`, the Potency was “inactive”.
For `CC(C)c1ccc(OCC(=O)Nc2cccc(C(=O)Nc3ccccc3C(=O)O)c2)cc1`, the Potency was “inactive”.
With `CCOc1ccc(Br)cc1S(=O)(=O)Nc1ccc(S(=O)(=O)Nc2cc(C)on2)cc1` the Potency was “inactive”.
With `Cc1nnc(SCCn2c(N3CCC(Cc4ccccc4)CC3)nc3c2c(=O)[nH]c(=O)n3C)s1` the Potency was “inactive”.
`COc1ccc(N(C(=O)c2snc(C(N)=O)c2N)C(C(=O)NC2CCCC2)c2cccs2)cc1OC` (configuration not stated) was tested, and the Potency was “inactive”.
With `COc1ccc(OC)c(C(C[N+](=O)[O-])c2c(C)cc3ccccn23)c1` (configuration not stated) the Potency was “inactive”.
